From PubChem BioAssay (NCI)
Compounds without any hit were thinned out: in the full panel of roughly 83,000, 20% have a hit.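 Interpretation: 100, growth as untreated; towards 0, rising growth inhibition; 0, no net growth; 0 to -100, cell death. Compounds scoring below 10 were considered active.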 Active and inactive are the calls of the source.

Key:
Assay in all cases: NCI-60 one-dose screen, 48 h (100 = growth as untreated, 0 = no growth, -100 = all killed)
Conditions in all cases: 10 µM unless noted
NCI-H23 lung = test system: NCI-H23 lung
NCI-H226 lung = test system: NCI-H226 lung
NCI-H322M lung = test system: NCI-H322M lung
HOP-62 NSCLC = test system: HOP-62 NSCLC
NCI-H460 lung = test system: NCI-H460 lung
NCI-H522 lung = test system: NCI-H522 lung
A549/ATCC NSCLC = test system: A549/ATCC NSCLC
786-0 renal = test system: 786-0 renal
DU-145 prostate = test system: DU-145 prostate
MALME-3M melanoma = test system: MALME-3M melanoma
MDA-MB-231 breast = test system: MDA-MB-231 breast
RXF 393 renal = test system: RXF 393 renal
SF-268 CNS = test system: SF-268 CNS
SF-295 CNS = test system: SF-295 CNS
SF-539 CNS = test system: SF-539 CNS
UACC-257 melanoma = test system: UACC-257 melanoma
M14 melanoma = test system: M14 melanoma
HCT-15 colon = test system: HCT-15 colon
K-562 leukemia = test system: K-562 leukemia

Measured: growth

NNC(=O)C1CC2c3ccccc3C1c1ccccc12 (stereo not drawn)
inactive: NCI-H23 lung 101% | NCI-H226 lung 101% | NCI-H322M lung 116% | HOP-62 NSCLC 112% | NCI-H460 lung 115% | NCI-H522 lung 87% | A549/ATCC NSCLC 113% | 786-0 renal 105% | DU-145 prostate 115% | MALME-3M melanoma 123% | MDA-MB-231 breast 102% | RXF 393 renal 116% | SF-268 CNS 98.7% | SF-295 CNS 105% | SF-539 CNS 99% | UACC-257 melanoma 118% | M14 melanoma 111% | HCT-15 colon 111%

CSc1nc2c(c(=O)n1C)C(c1ccccc1)C1=C(N2)/C(=C/c2ccccc2)CCC1 (stereo not drawn)
active: SF-295 CNS 7.45%
inactive: NCI-H23 lung 54.8% | NCI-H226 lung 74.1% | NCI-H322M lung 86% | HOP-62 NSCLC 94.3% | NCI-H460 lung 54.3% | NCI-H522 lung 24.5% | A549/ATCC NSCLC 86.2% | 786-0 renal 54.6% | DU-145 prostate 72.2% | MALME-3M melanoma 70.4% | MDA-MB-231 breast 53.5% | RXF 393 renal 36.9% | SF-268 CNS 62.6% | SF-539 CNS 63.4% | UACC-257 melanoma 52.2% | M14 melanoma 65.9% | HCT-15 colon 58.9%

C=C(C)[C@H]1CC/C(C)=C/CC[C@]2(C)O[C@H]2CC/C(COC(C)=O)=C\C1=O
inactive: NCI-H23 lung 103% | NCI-H226 lung 130% | NCI-H322M lung 87.3% | HOP-62 NSCLC 102% | NCI-H460 lung 116% | NCI-H522 lung 109% | A549/ATCC NSCLC 37.7% | 786-0 renal 92.1% | DU-145 prostate 140% | K-562 leukemia 95.8% | MDA-MB-231 breast 98.4% | RXF 393 renal 105% | SF-268 CNS 115% | SF-539 CNS 117% | UACC-257 melanoma 128% | M14 melanoma 105% | HCT-15 colon 109%
